According to PubChem BioAssay (Tox21):
Results filed as inconclusive are left out. Where a call stands in place of a potency, no number is given. Active and inactive are the calls of the source. Unless noted, calls follow the shape of the full dose curve.

Experiments:
[1] = Nuclear factor erythroid 2-related factor 2/antioxidant responsive element (Nrf2/ARE) small molecule agonists: qHTS cell viability counter screen in human keratinocytes (AID 1919968; active = well fitted curve in the direction sought with a large enough effect in the repeat runs; an effect the other way counts as inactive or inconclusive; also: nearly all actives have a fitted effect of over 55% in size; also: potency is read from the fitted curve at half-maximal effect); settings: KeratinoSens HaCaT ARE cells viability, CellTiter-Fluor, 24 h; series mostly up to 92.4 µM
Method in brief: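 Viability counter-screen: KeratinoSens reporter cells, DMSO-delivered compounds, 23 h at 37 C, CellTiter-Fluor fluorescence.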

[2] = Nuclear factor erythroid 2-related factor 2/antioxidant responsive element (Nrf2/ARE) small molecule agonists: luciferase reporter gene qHTS assay in human keratinocytes (AID 1919969); settings: KeratinoSens HaCaT ARE-luciferase, luminescence, 24 h; series mostly up to 92.4 µM; also: nearly all actives have a fitted effect of over 35% in size; also: potency is read from the fitted curve at half-maximal effect
[3] = biological target: Gonadotropin-releasing hormone receptor (Homo sapiens) (UniProt P30968); experiment: Human gonadotropin-releasing hormone receptor (GnRHR) small molecule agonists, calcium flux assay in GnRHR-HEK293 cells (AID 1920063); settings: calcium flux fluorescence, agonist mode; series mostly up to 57.6 µM; also: nearly all actives have a fitted effect of over 35% in size; also: potency is read from the fitted curve at half-maximal effect
Method in brief: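 Tox21-format agonist screen using human GnRHR-expressing HEK293 cells and a fluorescent calcium dye; kinetic 3-min fluorescence reading after compound addition, 15-point concentration series run in triplicate.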

[4] = G protein-coupled receptor (GPCR) small molecule agonists, calcium flux assay: HEK293 wild type cell line counter screen (AID 1920065); settings: HEK293 WT calcium flux, fluorescence, agonist mode; series mostly up to 57.6 µM
Method in brief: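 In this agonist-mode screen, ATP is the positive control and DMSO the vehicle. Cells grow 18 h before a 1 h dye incubation at 37 C; signal is taken at Ex/Em 480/540 over 3 min.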

[5] = p53 small molecule agonists, cell-based qHTS assay with human liver microsomes (AID 1963577); settings: HCT-116 p53RE-bla with human liver microsomes, ratio, 16 h; series mostly up to 66 µM; also: potency is read from the fitted curve at half-maximal effect
Method in brief: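 With metabolic activation: human liver microsomes (0.5 mg/mL final) plus NADPH (0.5 mg/mL final) added alongside compounds to p53RE-bla cells; 16 h 37 C exposure; beta-lactamase read by LiveBLAzer fluorescence.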

[6] = p53 small molecule agonists, cell-based qHTS assay with rat liver microsomes: qHTS cell viability counter screen (AID 1963580); settings: p53RE-bla HCT-116 + rat microsomes, ATP viability, 16 h; series mostly up to 66 µM; also: nearly all actives have a fitted effect of over 45% in size; also: potency is read from the fitted curve at half-maximal effect
Method in brief: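 Viability is assessed in parallel with the p53 reporter read: HCT-116 p53RE-bla cells receive compounds plus rat microsomes and NADPH (0.5 mg/mL final apiece), incubate 16 h at 37 C, and then CellTiter-Glo luminescence is recorded.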

[7] = p53 small molecule agonists, cell-based qHTS assay: qHTS cell viability counter screen (AID 1963581); settings: p53RE-bla HCT-116 viability, ATP luminescence, 16 h; series mostly up to 66 µM; also: nearly all actives have a fitted effect of over 45% in size; also: potency is read from the fitted curve at half-maximal effect
Method in brief: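 Compounds are pinned onto HCT-116 p53RE-bla cells and left 16 h at 37 C. Following the reporter FRET read, ATP is quantified by CellTiter-Glo luminescence after 30 min at room temperature.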

[8] = biological target: 5-hydroxytryptamine receptor 2A (Homo sapiens) (UniProt P28223); experiment: 5-hydroxytryptamine receptor 2A (HTR2A) small molecule antagonists, cell-based qHTS assay (AID 1963586); settings: HTR2A-CHO cells, DOI-induced calcium flux, fluorescence; series mostly up to 61.5 µM; also: nearly all actives have a fitted effect of over 45% in size
Method in brief: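 Antagonist-mode intracellular calcium assay: DOI (4 nM) added after 5 min compound pre-incubation at room temperature to dye-loaded HTR2A-CHO cells. Fluorescence followed for 3 min, sampled every second.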

[9] = biological target: 5-hydroxytryptamine receptor 2A (Homo sapiens) (UniProt P28223); experiment: 5-hydroxytryptamine receptor 2A (HTR2A) small molecule agonists, cell-based qHTS assay (AID 1963587); settings: HTR2A-CHO cells, calcium flux fluorescence, agonist mode; series mostly up to 76.8 µM; also: nearly all actives have a fitted effect of over 30% in size; also: potency is read from the fitted curve at half-maximal effect
Method in brief: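 CHO cells stably expressing human HTR2A, plated 18 h, loaded with calcium dye 1 h at 37 C. Agonist mode: compounds added and intracellular calcium fluorescence recorded kinetically for 2 min at 1 sec intervals.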

[10] = biological target: Muscarinic acetylcholine receptor M1 (Homo sapiens) (UniProt P11229); experiment: Cholinergic receptor muscarinic 1 (CHRM1) small molecule antagonists, cell-based qHTS assay (AID 1963588); settings: CHRM1-CHO antagonist mode, calcium flux fluorescence; series mostly up to 61.5 µM; also: nearly all actives have a fitted effect of over 40% in size; also: potency is read from the fitted curve at half-maximal effect
Method in brief: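 CHRM1-CHO calcium-flux assay, antagonist mode. Cells were seeded 18 h, dye-loaded 1 h at 37 C and given compound for 5 min at RT, then acetylcholine was added at 50nM. FDSS fluorescence was read 3 min; 15 concentrations, three runs.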

[11] = biological target: Muscarinic acetylcholine receptor M1 (Homo sapiens) (UniProt P11229); experiment: Cholinergic receptor muscarinic 1 (CHRM1) small molecule agonists, cell-based qHTS assay (AID 1963589); settings: CHRM1-CHO cells, agonist mode, calcium flux fluorescence; series mostly up to 76.8 µM; also: nearly all actives have a fitted effect of over 35% in size; also: potency is read from the fitted curve at half-maximal effect
Method in brief: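 Stable CHRM1-CHO cells (human receptor) were incubated 18 h, dye-loaded for 1 h at 37 C and exposed to test compounds for agonist activity, with calcium-dependent fluorescence followed kinetically.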

[12] = cAMP Responsive Elements (CRE) small molecule antagonists, cell-based qHTS assay (AID 1963591; active = well fitted inhibition curve with a large enough effect in the signal ratio in the repeat runs, not every such curve was filed as active; the % refers to the signal ratio; also: potency is read from the fitted curve at half-maximal effect); settings: CRE-bla HEK293T, beta-lactamase FRET ratio; series mostly up to 92.4 µM
Method in brief: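 qHTS in CRE-bla HEK 293T cells: compound in DMSO, then 0.25 uM NKH477 (final), 3 h at 37 °C/5% CO2; beta-lactamase FRET read-out after 2 h substrate incubation.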

[13] = biological target: Beta-2 adrenergic receptor (Homo sapiens) (UniProt P07550); experiment: Adrenergic beta2 receptor (ADRB2) small molecule antagonists, cell-based qHTS assay (AID 1963592); settings: CHO-ADRB2 cells, isoproterenol-stimulated cAMP HTRF ratio, 0.5 h; series mostly up to 92.4 µM; also: nearly all actives have a fitted effect of over 50% in size; also: potency is read from the fitted curve at half-maximal effect
Method in brief: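 Cells (CHO, stable ADRB2 overexpression) incubated 18-20hr at 37C; compounds added from DMSO; agonist mix (1nM isoproterenol, 100uM IBMX, 25uM Ro-20-1724) added; 0.5hr RT; d2-cAMP and anti-cAMP-cryptate added; 1hr RT; 665/615 nm read.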

[14] = biological target: D(2) dopamine receptor (Homo sapiens) (UniProt P14416); experiment: Dopamine D2 receptor (DRD2) small molecule agonists, cell-based qHTS assay (AID 1963594); settings: HEK293-DRD2 cAMP HTRF, agonist mode, 30 min; series mostly up to 92.4 µM; also: nearly all actives have a fitted effect of over 35% in size
Method in brief: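 HEK293 cells stably expressing human DRD2, pre-treated with PDE inhibitor Ro20-1724 (0.1 mM final) and compound 10 min at room temperature, then stimulated with NKH477 (200nM […]) for 30 min. cAMP read by HTRF (665/620 nm).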

[15] = p53 small molecule agonists, cell-based qHTS assay with rat liver microsomes (AID 1963578); settings: HCT-116 p53RE-bla, beta-lactamase ratio, 16 h; series mostly up to 66 µM
Method in brief: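 Metabolic activation by rat liver microsomes and NADPH, each 0.5 mg/mL final, added right after compounds to p53RE-bla reporter cells (4,000/well, plated 5 h earlier). 16 h at 37 C, then LiveBLAzer substrate for 2 h at room temperature in the dark; fluorescence read-out.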

[16] = p53 small molecule agonists, cell-based qHTS assay with human liver microsomes: qHTS cell viability counter screen (AID 1963579); settings: p53RE-bla HCT-116 viability, ATP luminescence, 16 h, HLM; series mostly up to 66 µM; also: nearly all actives have a fitted effect of over 45% in size; also: potency is read from the fitted curve at half-maximal effect
Method in brief: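 Metabolic activation used human liver microsomes and NADPH, both 0.5 mg/mL final, over 16 hours at 37 C on p53RE-bla cells (4,000/well). Cytotoxicity measured by CellTiter-Glo luminescence, 30 min at room temperature.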

[17] = biological target: Beta-2 adrenergic receptor (Homo sapiens) (UniProt P07550); experiment: Adrenergic beta2 receptor (ADRB2) small molecule agonists, cell-based qHTS assay (AID 1963593); settings: CHO-ADRB2 cells, cAMP HTRF, 30 min; series mostly up to 92.4 µM;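 also: CHO cells stably overexpressing human ADRB2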
Method in brief: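 CHO cells stably over-expressing ADRB2 were plated overnight at 37C, then dosed with compounds plus a stimulation mix containing 100uM IBMX and 25uM Ro-20-1724 for 0.5hr at room temperature. cAMP was measured by HTRF competition, 1hr.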

[18] = cAMP Responsive Elements (CRE) small molecule agonists, cell-based qHTS assay (AID 1963590); settings: CRE-bla HEK293T, beta-lactamase FRET ratio, 3 h; series mostly up to 92.4 µM
Method in brief: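 FRET-based beta-lactamase readout (LiveBLAzer B/G, 2 h RT) quantified CRE activation in HEK 293T CRE-bla cells after 3 h treatment with DMSO-dissolved compounds.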

[19] = biological target: D(2) dopamine receptor (Homo sapiens) (UniProt P14416); experiment: Dopamine D2 receptor (DRD2) small molecule antagonists, cell-based qHTS assay (AID 1963595; active = well fitted inhibition curve with a large enough effect in the signal ratio in the repeat runs, with a control signal flat; the % refers to the signal ratio; also: potency is read from the fitted curve at half-maximal effect); settings: HEK293-DRD2 cAMP HTRF antagonist mode; series mostly up to 92.4 µM
Method in brief: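 Antagonist mode in DRD2-HEK293 cells: after compound addition with 0.1 mM Ro20-1724, cells received quinpirole (12 nM) and NKH477 (200 nM) for 30 min at room temperature; HTRF cAMP read after 1 h detection.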

[20] = biological target: KiSS-1 receptor (Homo sapiens) (UniProt Q969F8); experiment: Human kisspeptin (KISS1R) small molecule agonists, calcium flux assay in KISS1R-HEK293 cells (AID 1920064; active = well fitted curve in the direction sought with a large enough effect in the repeat runs; an effect the other way counts as inactive or inconclusive); settings: KISS1R-HEK293, calcium flux fluorescence, agonist; series mostly up to 76.8 µM
Method in brief: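 Intracellular calcium mobilization in KISS1R-HEK293 cells was recorded by fluorescence (Ex/Em 480/540) for 3 min following compound addition to cells pre-loaded 1 h with calcium dye.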

5-hydroxytryptamine receptor 2A (Homo sapiens), sequence (P28223 whole entry, looked up): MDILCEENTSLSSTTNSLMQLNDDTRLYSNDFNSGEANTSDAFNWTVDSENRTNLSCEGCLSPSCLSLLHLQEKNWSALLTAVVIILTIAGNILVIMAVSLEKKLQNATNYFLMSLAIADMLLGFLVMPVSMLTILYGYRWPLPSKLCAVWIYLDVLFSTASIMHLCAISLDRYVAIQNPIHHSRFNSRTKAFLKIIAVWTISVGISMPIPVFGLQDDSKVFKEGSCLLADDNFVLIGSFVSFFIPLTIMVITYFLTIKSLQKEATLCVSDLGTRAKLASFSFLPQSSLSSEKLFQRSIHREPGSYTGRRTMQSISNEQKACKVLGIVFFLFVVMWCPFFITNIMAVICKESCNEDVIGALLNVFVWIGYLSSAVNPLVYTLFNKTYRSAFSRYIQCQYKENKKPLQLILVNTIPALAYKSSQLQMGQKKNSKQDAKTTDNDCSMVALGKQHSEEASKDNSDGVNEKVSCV
Muscarinic acetylcholine receptor M1 (Homo sapiens), sequence (P11229 whole entry, looked up): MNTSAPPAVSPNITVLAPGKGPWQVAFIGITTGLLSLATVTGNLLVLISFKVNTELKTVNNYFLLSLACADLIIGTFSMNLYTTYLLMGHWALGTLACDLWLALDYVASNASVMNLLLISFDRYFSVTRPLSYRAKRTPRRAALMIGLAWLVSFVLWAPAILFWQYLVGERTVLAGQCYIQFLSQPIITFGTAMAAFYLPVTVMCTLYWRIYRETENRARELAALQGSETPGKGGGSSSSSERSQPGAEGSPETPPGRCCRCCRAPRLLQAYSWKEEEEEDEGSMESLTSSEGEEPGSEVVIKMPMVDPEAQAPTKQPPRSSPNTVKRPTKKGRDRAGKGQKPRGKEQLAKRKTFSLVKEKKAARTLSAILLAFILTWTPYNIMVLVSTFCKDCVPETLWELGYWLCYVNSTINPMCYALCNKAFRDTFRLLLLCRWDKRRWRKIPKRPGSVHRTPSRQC
KiSS-1 receptor (Homo sapiens), sequence (Q969F8 whole entry, looked up): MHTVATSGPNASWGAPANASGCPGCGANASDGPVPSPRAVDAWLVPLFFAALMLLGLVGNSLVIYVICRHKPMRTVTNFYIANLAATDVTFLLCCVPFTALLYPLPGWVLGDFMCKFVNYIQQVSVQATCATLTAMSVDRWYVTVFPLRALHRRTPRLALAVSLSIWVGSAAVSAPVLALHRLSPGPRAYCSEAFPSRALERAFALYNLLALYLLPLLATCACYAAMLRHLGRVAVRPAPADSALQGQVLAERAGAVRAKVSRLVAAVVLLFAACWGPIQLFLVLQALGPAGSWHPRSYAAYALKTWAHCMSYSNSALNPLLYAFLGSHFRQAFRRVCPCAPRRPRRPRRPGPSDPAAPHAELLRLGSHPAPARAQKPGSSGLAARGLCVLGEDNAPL
Gonadotropin-releasing hormone receptor (Homo sapiens), sequence (P30968 whole entry, looked up): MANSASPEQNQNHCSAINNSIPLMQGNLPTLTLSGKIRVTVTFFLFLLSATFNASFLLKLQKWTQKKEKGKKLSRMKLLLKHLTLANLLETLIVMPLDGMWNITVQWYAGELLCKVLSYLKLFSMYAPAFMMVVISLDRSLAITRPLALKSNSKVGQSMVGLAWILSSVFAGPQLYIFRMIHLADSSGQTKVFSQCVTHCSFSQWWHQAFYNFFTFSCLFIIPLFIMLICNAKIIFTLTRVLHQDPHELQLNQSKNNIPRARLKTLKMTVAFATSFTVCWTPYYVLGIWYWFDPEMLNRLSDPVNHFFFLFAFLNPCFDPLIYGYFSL
Beta-2 adrenergic receptor (Homo sapiens), sequence (P07550 whole entry, looked up): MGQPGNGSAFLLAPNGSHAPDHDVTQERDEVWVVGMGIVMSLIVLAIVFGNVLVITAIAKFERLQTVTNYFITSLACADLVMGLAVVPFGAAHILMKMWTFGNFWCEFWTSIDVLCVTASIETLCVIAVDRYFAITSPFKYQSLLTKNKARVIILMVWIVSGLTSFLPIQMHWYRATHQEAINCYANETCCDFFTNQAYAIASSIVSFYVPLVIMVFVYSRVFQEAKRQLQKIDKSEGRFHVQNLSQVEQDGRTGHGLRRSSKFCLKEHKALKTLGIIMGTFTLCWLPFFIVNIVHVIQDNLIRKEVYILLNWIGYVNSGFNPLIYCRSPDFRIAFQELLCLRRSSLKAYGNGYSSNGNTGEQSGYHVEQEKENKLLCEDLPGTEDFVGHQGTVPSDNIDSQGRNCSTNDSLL
D(2) dopamine receptor (Homo sapiens), sequence (P14416 whole entry, looked up): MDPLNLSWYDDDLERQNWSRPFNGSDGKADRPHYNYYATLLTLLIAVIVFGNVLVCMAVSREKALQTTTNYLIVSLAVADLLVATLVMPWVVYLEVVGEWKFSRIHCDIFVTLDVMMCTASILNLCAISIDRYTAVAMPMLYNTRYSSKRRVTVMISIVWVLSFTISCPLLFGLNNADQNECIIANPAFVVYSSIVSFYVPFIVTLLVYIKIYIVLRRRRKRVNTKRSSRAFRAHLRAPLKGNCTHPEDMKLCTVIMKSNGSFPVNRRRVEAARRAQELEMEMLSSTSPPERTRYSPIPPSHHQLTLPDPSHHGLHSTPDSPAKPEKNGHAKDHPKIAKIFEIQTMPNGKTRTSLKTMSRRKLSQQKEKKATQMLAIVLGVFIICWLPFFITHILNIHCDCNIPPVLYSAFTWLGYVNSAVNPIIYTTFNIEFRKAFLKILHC

Row | SMILES | Potency [1] | Potency [2] | Potency [3] | Potency [4] | Potency [5] | Potency [6] | Potency [7] | Potency [8] | Potency [9] | Potency [10] | Potency [11] | Potency [12] | Potency [13] | Potency [14] | Potency [15] | Potency [16] | Potency [17] | Potency [18] | Potency [19] | Potency [20]
1 | Cc1ccccc1OP(=O)(Oc1ccccc1C)Oc1ccccc1C | inactive | 48.8 µM (active) | inactive | inactive | 1.83 µM (active) | inactive | inactive | inactive | inactive | inactive | inactive | inactive | inactive | inactive | – | – | – | – | – | –
2 | Cn1cc(C2=C(c3cn(C4CCN(Cc5ccccn5)CC4)c4ccccc34)C(=O)NC2=O)c2ccccc21 | 4.22 µM (active) | inactive | inactive | inactive | inactive | inactive | – | inactive | – | inactive | – | – | inactive | inactive | inactive | inactive | inactive | – | – | –
3 | O=C(Nc1ccc2[nH]ccc2c1)c1cc2cc(F)ccc2n1Cc1cccc(F)c1 | 24.3 µM (active) | inactive | inactive | inactive | inactive | inactive | – | inactive | – | inactive | inactive | 61.1 µM (active) | inactive | inactive | inactive | – | inactive | inactive | inactive | –
4 | Cc1nc(N)nc(N)n1 | inactive | inactive | inactive | inactive | inactive | – | inactive | – | inactive | inactive | inactive | inactive | – | inactive | inactive | inactive | – | inactive | – | –
5 | CCNc1nc(NC(C)C(C)C)nc(SC)n1 (centres undefined) | inactive | inactive | inactive | – | – | inactive | inactive | inactive | – | inactive | – | inactive | inactive | inactive | – | inactive | – | inactive | – | inactive
6 | CC[C@H](C)[C@H]1O[C@]2(C=C[C@@H]1C)C[C@@H]1C[C@@H](C/C=C(\C)[C@@H](O[C@H]3C[C@H](OC)[C@@H](O[C@H]4C[C@H](OC)[C@@H](NC)[C@H](C)O4)[C@H](C)O3)[C@@H](C)/C=C/C=C3\CO[C@@H]4[C@H](O)C(C)=C[C@@H](C(=O)O1)[C@]34O)O2 | 9.69 µM (active) | inactive | 11 µM (active) | inactive | inactive | 14.5 µM (active) | – | inactive | 38.9 µM (active) | 23.7 µM (active) | 38.9 µM (active) | – | 43.3 µM (active) | inactive | inactive | 28.9 µM (active) | – | – | 13.7 µM (active) | –
7 | CCCCS(=O)(=O)Cl | inactive | inactive | inactive | inactive | inactive | inactive | inactive | inactive | inactive | inactive | – | inactive | inactive | inactive | inactive | inactive | inactive | inactive | inactive | –
8 | COC1=CC(=O)O[C@@H](CCc2ccccc2)C1 | inactive | inactive | inactive | inactive | inactive | inactive | inactive | inactive | inactive | inactive | inactive | inactive | inactive | inactive | inactive | inactive | – | – | inactive | –
9 | CC(C)(C)c1cc([N+](=O)[O-])cc([N+](=O)[O-])c1O | 13.6 µM (active) | 30.5 µM (active) | 38.8 µM (active) | – | – | inactive | – | inactive | inactive | inactive | inactive | – | – | inactive | – | inactive | – | – | inactive | inactive
10 | ClCCCCCCCl | inactive | inactive | inactive | – | – | inactive | inactive | inactive | inactive | inactive | inactive | inactive | inactive | inactive | – | – | inactive | inactive | inactive | inactive
11 | C[N+]1(CCF)[C@@H]2CC[C@H]1CC(OC(=O)C(O)(c1ccccc1)c1ccccc1)C2 (some centres undefined) | inactive | inactive | – | inactive | inactive | inactive | inactive | inactive | inactive | – | inactive | inactive | inactive | inactive | inactive | inactive | – | inactive | inactive | inactive
12 | CCc1ccccc1N | inactive | inactive | inactive | inactive | – | inactive | inactive | inactive | inactive | inactive | inactive | inactive | inactive | inactive | – | inactive | – | inactive | inactive | –
13 | CC(O)C(=O)[O][Hg][c]1ccccc1 (centres undefined) | 1.72 µM (active) | 0.864 µM (active) | – | inactive | inactive | 8.14 µM (active) | 2.89 µM (active) | inactive | – | inactive | 54.9 µM (active) | – | – | – | inactive | 3.63 µM (active) | – | – | 2.73 µM (active) | inactive
